# The list is not random: actives were taken first. Their share in the collection is about 3.3%.
# Mcl-1 Bim block – disrupts Bim peptide binding to human Mcl-1; Q07820; Bead-based flow cytometry, Bim peptide-Mcl-1 binding; inhibition, % at 10 µM; 190,000 tested, 0.1% active; in the data active = inhibition above about 40%;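 note: 0% = no compound tracer wells and 100% = peptide blocker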
# Target sequence (Q07820 whole entry, looked up): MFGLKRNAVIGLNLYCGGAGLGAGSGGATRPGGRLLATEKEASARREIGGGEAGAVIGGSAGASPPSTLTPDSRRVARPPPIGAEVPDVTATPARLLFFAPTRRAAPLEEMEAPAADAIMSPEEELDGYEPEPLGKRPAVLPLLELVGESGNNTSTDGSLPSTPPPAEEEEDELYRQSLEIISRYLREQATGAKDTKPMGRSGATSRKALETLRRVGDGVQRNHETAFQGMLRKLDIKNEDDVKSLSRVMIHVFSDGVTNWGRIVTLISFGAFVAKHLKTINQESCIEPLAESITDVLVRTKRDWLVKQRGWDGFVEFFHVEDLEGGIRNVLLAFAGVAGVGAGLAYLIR
# 14-3-3 Bad PPI – disrupts binding of bovine 14-3-3 zeta to phospho-Bad peptide. 220,000 tested, 0.71% active. TR-FRET 14-3-3zeta/Dy647-pBad peptide displacement, 1 h. P63103. inhibition, % at 21.7 µM;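 active = inhibition above about 70%, limit read from the data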;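 note: 0% = full 14-3-3 plus peptide FRET controls and 100% = background without 14-3-3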
# Target sequence (P63103 whole entry, looked up): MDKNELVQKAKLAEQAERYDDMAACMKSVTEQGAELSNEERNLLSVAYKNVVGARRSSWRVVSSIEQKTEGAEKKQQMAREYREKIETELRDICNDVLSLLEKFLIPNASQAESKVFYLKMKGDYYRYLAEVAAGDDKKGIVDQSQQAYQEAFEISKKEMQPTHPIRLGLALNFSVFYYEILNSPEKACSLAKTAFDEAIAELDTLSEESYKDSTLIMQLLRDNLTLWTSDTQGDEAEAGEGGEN
# NCF1 inh – blocks human p47phox regulatory protein of NADPH oxidases; P14598; p47phox/p22phox peptide binding, fluorescence polarization, 2 h; inhibition, % at 24.7 µM; 220,000 tested, 0.53% active;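 note: 0% = p47phox with labelled peptide and 100% = labelled peptide alone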
# Mcl1-Bid inh – disrupts binding of human Mcl-1 to Bid peptide | inhibition, % at 21.7 µM | Q07820 | TR-FRET Mcl-1/Bid-Dy647 peptide binding, 1536-well | 220,000 tested, 0.97% active;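 active = compounds that cut the binding signal by more than half at the single screening dose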;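 note: His-tagged Mcl-1 with europium anti-His antibody binding Bid BH3 peptide; 0% = Mcl-1 plus peptide wells and 100% = peptide-only wells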
# eIF4E 4G PPI – eIF4E/eIF4G interaction inhibition in translation initiation | TR-FRET eIF4E-eIF4GI(517-606) binding, 2 h | inhibition, % at 21.7 µM | 220,000 tested, 0.37% active;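 note: 0% = full FRET control wells and 100% = background wells lacking eIF4GI fragment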
# Mcl1-Noxa inh – Mcl-1/Noxa interaction inhibition. Q07820. 220,000 tested, 1.5% active. inhibition, % at 21.7 µM. TR-FRET Mcl-1/Noxa peptide binding, 2 h;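 active = compounds that cut the protein-peptide binding signal by more than 50% relative to plate controls in a single-dose test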;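 note: His-tagged Mcl-1 with rhodamine Noxa BH3 peptide and terbium anti-His antibody; 0% = Mcl-1 plus Noxa peptide wells and 100% = peptide-only wells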
# * hit, by the source's call; x = no result shown; [ ] = dose if it differs, or a comment.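 Rule for the calls, unless noted: active = inhibition above about 30% (limit read from the data); inactive = the rest.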
SMILES,Mcl-1 Bim block,14-3-3 Bad PPI,NCF1 inh,Mcl1-Bid inh,eIF4E 4G PPI,Mcl1-Noxa inh
O=C(CN1CCN(C(=O)c2cccc(F)c2)CC1)NC1CCCCC1,-1.0,74.5*,-1.7,21.4,6.9,5.2
O=c1[nH]c(=S)[nH]c(O)c1N=Nc1ccc(-c2ccccc2)cc1[N+](=O)[O-],-1.0,-6.3,70.0*,-41.2,1.8,91.9*
OCCCN=c1cc(-c2ccccc2)oc2ccc(Cl)cc12,0.0,192.7*[fluorescence artefact?],-6.3,-18.5,10.9,8.0
O=C(c1ccco1)N1CCN(Cc2ccc(Cl)cc2)CC1,-1.0,78.2*,-3.9,31.1,4.6,17.9
Cc1nc2ccccc2n1/N=C/c1ccc([N+](=O)[O-])s1,-2.0,25.2,-6.2,29.2,-0.6,18.9
CNn1cnc2ccsc2c1=O,x,6.0,-8.6,1.4,3.6,0.8
CC(NC(=O)Nc1ccccn1)N1C(=O)C2C3C=CC(C3)C2C1=O (centres undefined),48.0*,0.6,-7.3,-11.1,-7.6,-4.5
CCCCC[C@H](O)/C=C/[C@@H]1[C@@H](C/C=C\CCCC(=O)OC)[C@@H](O)C[C@H]1O,0.0,90.9*,1.8,98.4*,88.2*,42.6
COc1cc(SC)ccc1C(=O)NCc1ccccc1,0.0,2.3,76.8*,-37.2,-1.8,-7.8
O=C(N/N=C/c1ccc([N+](=O)[O-])o1)C1CC1,-1.0,16.2,8.6,-15.7,7.4,16.4
Cc1cccc2cc(/C=N/NC(=O)CN3CCOCC3)c(Cl)nc12,-2.0,-5.9,-0.9,86.9*,-0.3,-1.0
CC(=O)Nc1ccc2oc(C)nc2c1,0.0,-6.4,-10.7,-11.5,2.1,3.8
COc1cc(NC(=O)COC(=O)c2ccc(C)c(S(=O)(=O)N3CCCCC3)c2)c(C)cc1[N+](=O)[O-],-5.0,-3.0,-23.9,-19.4,-4.6,13.1
Cn1c(=O)c2c(nc(N3CCCCCC3)n2CC(O)COc2ccccc2)n(C)c1=O (centres undefined),5.0,72.4*,-0.3,-5.3,-3.0,9.0
Cc1c(O)ccc(-c2n[nH]c(C(=O)O)c2-c2nc3ccccc3s2)c1O,x,1.0,-6.0,-50.1,1.2,20.0
O=C(NCc1cccnc1)C(=O)NCC(c1ccco1)N1CCN(c2ccccc2F)CC1 (centres undefined),-6.0,-24.6,-4.1,-40.3,5.7,10.4
CCNc1ccc(Br)cc(C(=O)/C=C/c2ccc(Cl)cc2Cl)c1=O,-1.0,61.0,-9.9,29.3,9.4,95.6*
CCN(CC)CCCOc1nc(C)nc2c1oc1ccccc12,0.0,77.2*,-4.6,-8.6,-8.1,22.8
Cc1ccc(SCc2cc(=O)[nH]c(/N=C(\N)Nc3ccc(C)c(C)c3)n2)cc1,1.0,-7.1,0.2,-3.8,48.5*[fluorescence artefact?],14.1
O=C(CN1C(=O)C2CC=CCC2C1=O)Nc1ccc(S(=O)(=O)N2CCOCC2)cc1 (centres undefined),-2.0,6.7,-1.3,-26.1,1.1,11.6
O=C1c2ccccc2C(=O)C1Cc1cccc2ccccc12,0.0,14.3,3.0,89.3*,-2.3,41.7
O=C(NNc1c2ccccc2nc2ccccc12)c1cccc(O)c1,-10.0,-17.1,-24.9,-39.0,-5.5,45.6
CCn1c(SCC(=O)Nc2ccc3c(c2)oc2ccccc23)nnc1-c1ccc(N)cc1,2.0,65.8,0.0,58.3*,5.4,55.8*
Nc1ccc(Sc2ccc([N+](=O)[O-])cc2)cc1,0.0,-0.8,2.8,-34.4,2.1,20.3
COC(=O)CSc1nc(C2CC2)cc(C(F)(F)F)c1C#N,-3.0,14.1,-6.3,-5.5,6.7,-3.5
SMILES,Mcl-1 Bim block,14-3-3 Bad PPI,NCF1 inh,Mcl1-Bid inh,eIF4E 4G PPI,Mcl1-Noxa inh
O=C(CN1CCN(C2CCCCC2)CC1)NCCC1=CCCCC1,3.0,56.8,-4.5,50.9*,-3.8,32.8
CC(C)CN(CC(C)C)C(=O)Nc1cccc([N+](=O)[O-])c1,1.0,-12.2,-10.5,-12.1,1.1,-2.9
CCOc1ccc2nc(NC(=O)c3cccc(-c4cc5ccccc5oc4=O)c3)sc2c1,-6.0,51.5,56.6*,84.3*,8.8,75.5*
CCC(=O)Nc1sc2c(c1C#N)CC(C)(CC)OC2 (centres undefined),-4.0,-11.0,-4.1,-6.8,10.9,-6.6
O=C(C1CCCN(Cc2cccnc2)C1)N1CCCCC1 (centres undefined),-5.0,25.6,-9.0,52.3*,0.5,0.8
CCC(C(=O)NC1CCCC1)N(C(=O)Cn1nnc(-c2ccc(C)o2)n1)c1cnc2ccccc2c1 (centres undefined),-1.0,77.6*,1.2,-37.1,6.3,18.6
Cc1ccnc(NC(=O)Cc2ccc(F)cc2)n1,x,5.7,3.0,-16.3,85.0*,-8.7
Oc1cc2c(cc1O)C1c3ccc(O)c(O)c3OCC1(O)C2 (centres undefined),8.0,26.6,-62.1,-64.7,5.1,82.3*
CCCCN(CCCC)CCn1cnc2c([nH]c3ccc(OC)cc32)c1=O,3.0,3.8,-4.3,-29.7,5.5,55.2*
Cc1cc(N)ccc1N1CCCC1,32.0,96.6*[fluorescence artefact?],97.0*,-23.7,45.1*[fluorescence artefact?],82.8*
CCCCC(c1nnnn1Cc1ccco1)N1CCN(C(=O)c2ccco2)CC1 (centres undefined),0.0,84.6*,-7.5,1.9,19.2,17.3
CCOc1ccc(NC(N)=O)cc1OCC,-1.0,5.7,-9.9,-60.3,-7.1,-9.4
CCSCCc1nnc(NC(=O)Nc2cccc(C(F)(F)F)c2)s1,-1.0,-6.6,-5.5,-0.4,8.2,6.5
CC(C)CCn1c(S(=O)(=O)O)nc2ccccc21,0.0,75.4*,-5.0,8.0,-1.4,14.7
CN=c1scc(-c2ccco2)n1/N=C/c1ccc(O)c(O)c1,-1.0,-27.2,-19.6,-40.5,-1.3,72.9*
CCN1CCN(CC(=O)Nc2cc(C(F)(F)F)ccc2OCCOC)CC1,x,19.3,-8.1,11.9,-13.1,12.8
N/C(=N/O)c1ccccc1N1CCC(Cc2ccccc2)CC1,1.0,-5.8,3.7,-20.4,1.5,3.7
CCN(CC(=O)Nc1ccc2c(c1)OCCO2)S(=O)(=O)c1cccs1,-3.0,-3.9,-5.9,64.3*,-4.6,3.8
CC(=O)c1csc(Nc2ccccc2Cl)n1,x,90.0*,-0.1,-3.1,0.4,-13.7
CC1CCN(CC(CS(=O)(=O)c2ccc([N+](=O)[O-])cc2)N2CCC(C)CC2)CC1 (centres undefined),x,-3.9,-5.5,-10.7,2.7,-8.0
CCOC(=O)N1CCN(c2ccc(C(=O)CC)cc2F)CC1,3.0,-11.1,9.4,-10.8,5.3,-3.7

# Screening data from PubChem BioAssay.
